Some test systems named below: DU-145 prostate; K-562 leukemia; MALME-3M melanoma; MDA-MB-231 breast; RXF 393 renal; SF-268 CNS; SF-295 CNS; SF-539 CNS; UACC-257 melanoma; M14 melanoma.
Assay in all cases: NCI-60 one-dose screen, 48 h (100 = growth as untreated, 0 = no growth, -100 = all killed)
What all share (details): 10 µM unless noted

The panel holds about 83,000 compounds, 20% with a hit somewhere; the sample as a whole holds those more often.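 How to read the values: 0–100, growth inhibition (40 = 60% inhibited); 0, no net growth; -100 to 0, cell death (-40 = 40% of starting cells died; -100 = all dead).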 Unmarked numbers belong to inactive results. Calls of active or inactive are those of the source. The calls were made as follows: active = growth percent below 10; inactive = the rest.

Take `C[C@]12CC[C@@H]3c4cc(OC(F)F)c(O)cc4CC[C@H]3[C@@H]1CC[C@@H]2OS(N)(=O)=O`: the growth was 9.56% (active) in the experiment on DU-145 prostate; 14.1% in the experiment on K-562 leukemia; 27.1% in the experiment with MALME-3M melanoma; 50.9% in the experiment on MDA-MB-231 breast; 19.1% with RXF 393 renal; 58.3% in the experiment on SF-268 CNS. For the same compound, the growth with SF-295 CNS is 12.8%; with SF-539 CNS, 5.62% (active); in the experiment on UACC-257 melanoma it was 71.8%; in the experiment on M14 melanoma, 17.6%.
With `COc1ccc(/C=N/C2=C(C#N)C(c3ccc(OC)cc3)c3ccc4ccccc4c3O2)cc1` (stereo not given), the growth in the experiment with DU-145 prostate is 97.7%; in the experiment on K-562 leukemia, 23.4%; with MALME-3M melanoma, 74.2%; in the experiment with MDA-MB-231 breast, 53.5%; in the experiment with RXF 393 renal, 84.8%; with SF-268 CNS, 77.2%. For the same compound, the growth with SF-295 CNS was 88.6%; in the experiment on SF-539 CNS, 79.5%; in the experiment on UACC-257 melanoma, 92.1%; with M14 melanoma, 69.7%.
As to `Cc1ccc2nc3ccccc3c(NCc3ccccc3)c2c1`, the growth with DU-145 prostate is 35.8%; with K-562 leukemia, 10.9%; in the experiment on MALME-3M melanoma, 55.2%; with MDA-MB-231 breast, 35.8%; in the experiment with RXF 393 renal it was 1.32% (active); in the experiment on SF-268 CNS it was 69%. The growth was 28.1% in the experiment with SF-295 CNS, 23.2% with SF-539 CNS, 56.6% with UACC-257 melanoma and 45.6% in the experiment with M14 melanoma.
As for `COC(=O)c1c2c(c[n+]([O-])c1C)C(=O)C=CC2=O`, the growth was 74.1% in the experiment on DU-145 prostate; 2.05% (active) in the experiment on K-562 leukemia; -97.1% (active) with MALME-3M melanoma; 49.9% in the experiment on MDA-MB-231 breast; 57.3% in the experiment with RXF 393 renal; 68.7% in the experiment with SF-268 CNS. The growth was 103% in the experiment with SF-295 CNS, 83.5% with SF-539 CNS, -35.1% (active) with UACC-257 melanoma and -64.5% (active) in the experiment on M14 melanoma.
For `O=c1c2c3c(sc2n2c(-c4cc(-c5ccccc5)nn4-c4ccccc4)nnc2n1Cc1ccccc1)CCCC3`, the growth is 107% in the experiment with DU-145 prostate; 27.1% in the experiment with K-562 leukemia; 123% in the experiment with MALME-3M melanoma; 94.2% in the experiment on MDA-MB-231 breast; 90% in the experiment with RXF 393 renal; 89.2% with SF-268 CNS. Also, the growth in the experiment on SF-295 CNS was 5.76% (active); in the experiment on SF-539 CNS, 112%; in the experiment with UACC-257 melanoma, 106%; with M14 melanoma, 92.4%.
Take `N#C/C(=C/C=C/c1cccc(Cl)c1)S(=O)c1ccccc1` (stereo not given): the growth in the experiment with DU-145 prostate was -92.6% (active); in the experiment on K-562 leukemia, 2.14% (active); with MALME-3M melanoma, -41.5% (active); in the experiment on MDA-MB-231 breast it was -57.6% (active); with RXF 393 renal, -87.6% (active); in the experiment with SF-268 CNS, -59.2% (active). The growth in the experiment with SF-295 CNS was -28.9% (active); in the experiment with SF-539 CNS, -50.3% (active); in the experiment on UACC-257 melanoma it was -46.8% (active); in the experiment on M14 melanoma, -52.6% (active).
On to `N=C1C(c2nc(-c3ccc(Br)cc3)cs2)=C(O)CN1CC1CCCO1` (stereo not given), for which the growth in the experiment on DU-145 prostate was 69.7%; with K-562 leukemia, 64.1%; in the experiment on MALME-3M melanoma, 112%; with MDA-MB-231 breast it was 90.9%; with RXF 393 renal, 83%; with SF-268 CNS it was 87.9%. For the same compound, the growth with SF-295 CNS is 91.5%; in the experiment with SF-539 CNS, 81.4%; in the experiment with UACC-257 melanoma, 84.3%; in the experiment with M14 melanoma it was 91.5%.
`NC(=S)Nc1cccc(O)c1`: the growth in the experiment with DU-145 prostate is 121%; with K-562 leukemia it was 106%; in the experiment with MALME-3M melanoma, 102%; in the experiment on MDA-MB-231 breast, 96.7%; in the experiment with RXF 393 renal, 120%; with SF-268 CNS, 109%. Besides, the growth with SF-295 CNS is 100%; in the experiment on SF-539 CNS it was 95.8%; in the experiment with UACC-257 melanoma, 92.9%; with M14 melanoma, 98.4%.
As to `O=C1/C(=C\c2cccnc2)SC(=S)N1CCc1ccc(O)cc1`, the growth in the experiment on DU-145 prostate was 16.6%; in the experiment on K-562 leukemia, 36%; in the experiment on MALME-3M melanoma, 79.6%; with MDA-MB-231 breast, 47.1%; in the experiment on RXF 393 renal, 25.1%; in the experiment with SF-268 CNS, 68.5%. The growth was 94% in the experiment on SF-295 CNS, 23.2% with SF-539 CNS, 38.9% in the experiment with UACC-257 melanoma and 60.2% with M14 melanoma.
`COc1ccc(-c2csc(C3=C(O)CN(CCCN4CCCC4=O)C3=N)n2)cc1OC`: the growth is 103% with DU-145 prostate; 88.9% with K-562 leukemia; 129% in the experiment on MALME-3M melanoma; 79.6% with MDA-MB-231 breast; 78.3% with RXF 393 renal; 121% in the experiment on SF-268 CNS. Moreover, the growth in the experiment on SF-295 CNS was 92%; in the experiment on SF-539 CNS it was 90.1%; in the experiment with UACC-257 melanoma, 97.2%; in the experiment with M14 melanoma, 122%.
As to `CCc1ccccc1NC(=O)/C(C#N)=C/c1ccc(OC)cc1`, the growth in the experiment with DU-145 prostate is 100%; in the experiment on K-562 leukemia, 99.5%; with MALME-3M melanoma, 104%; in the experiment on MDA-MB-231 breast it was 105%; in the experiment with RXF 393 renal, 126%; with SF-268 CNS it was 93.8%. The growth in the experiment on SF-295 CNS was 91.9%; with SF-539 CNS, 108%; with UACC-257 melanoma, 108%; in the experiment on M14 melanoma, 99.1%.
Regarding `O=c1oc2ccccc2c(Cl)c1Cl`, the growth in the experiment with DU-145 prostate was 107%; in the experiment on K-562 leukemia it was 37.2%; with MALME-3M melanoma, 58.5%; with MDA-MB-231 breast, 62.6%; with RXF 393 renal, 66.6%; in the experiment on SF-268 CNS, 86.5%. Further, the growth in the experiment on SF-295 CNS is 106%; with SF-539 CNS it was 81.3%; in the experiment on UACC-257 melanoma, 40%; in the experiment with M14 melanoma, 17.1%.
Take `Cc1ccc(C(=O)C2=C(O)C(=O)N(Cc3cccnc3)C2c2ccccc2F)o1` (stereo not given): the growth was 105% in the experiment with DU-145 prostate; 76.7% in the experiment on K-562 leukemia; 101% in the experiment with MALME-3M melanoma; 106% in the experiment on MDA-MB-231 breast; 95.8% in the experiment on RXF 393 renal; 98.1% with SF-268 CNS. Besides, the growth in the experiment with SF-295 CNS is 93.1%; in the experiment with SF-539 CNS, 95.1%; with UACC-257 melanoma, 95.7%; in the experiment with M14 melanoma, 101%.

(Values after PubChem BioAssay (NCI).)
